Test results as given in PMC7826789 (International Journal of Molecular Sciences, 2021).

Legend:
Conditions in all cases: Compound Concentration (nM):1000
MYLK4 = tested on: MYLK4
MYLK = tested on: MYLK
MYO3A = tested on: MYO3A
MYO3B = tested on: MYO3B
NDR1 = tested on: T1, NDR1
T1 construct: gene STK38

NDR2 = tested on: T2, NDR2
T2 construct: gene STK38L

NEK10 = tested on: NEK10
NEK11 = tested on: NEK11
NEK1 = tested on: NEK1
NEK2 = tested on: NEK2
NEK3 = tested on: NEK3
NEK4 = tested on: NEK4
NEK5 = tested on: NEK5
NEK6 = tested on: NEK6
NEK7 = tested on: NEK7
NEK9 = tested on: NEK9
NIK = tested on: T3, NIK
T3 construct: gene MAP3K14

NIM1 = tested on: T4, NIM1
T4 construct: gene MGC42105

NLK = tested on: NLK
OSR1 = tested on: T5, OSR1
T5 construct: gene OXSR1
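Further: KINOMEscan scanMAX binding as percent activity remaining versus control; lower means stronger binding.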

| Structure (SMILES) | Percent Control (MYLK4) [%] | Percent Control (MYLK) [%] | Percent Control (MYO3A) [%] | Percent Control (MYO3B) [%] | Percent Control (NDR1) [%] | Percent Control (NDR2) [%] | Percent Control (NEK10) [%] | Percent Control (NEK11) [%] | Percent Control (NEK1) [%] | Percent Control (NEK2) [%] | Percent Control (NEK3) [%] | Percent Control (NEK4) [%] | Percent Control (NEK5) [%] | Percent Control (NEK6) [%] | Percent Control (NEK7) [%] | Percent Control (NEK9) [%] | Percent Control (NIK) [%] | Percent Control (NIM1) [%] | Percent Control (NLK) [%] | Percent Control (OSR1) [%] |
| --- | --- | --- | --- | --- | --- | --- | --- | --- | --- | --- | --- | --- | --- | --- | --- | --- | --- | --- | --- | --- |
| C/C(Nc1ccc(S(N)(=O)=O)cc1)=C1/C(=O)Nc2ccccc21 [GW335962X] | 100 | 70 | 66 | 100 | 65 | 87 | 100 | 100 | 75 | 100 | 96 | 77 | 97 | 100 | 95 | 95 | 78 | 86 | 87 | 94 |
| Cl.O=C(Nc1ccc(Oc2ccc3[nH]c(NC(=O)c4ccco4)nc3c2)cc1)Nc1cc(C(F)(F)F)ccc1F [GW683134A] | 100 | 100 | 100 | 100 | 100 | 76 | 100 | 100 | 80 | 100 | 97 | 81 | 96 | 100 | 100 | 10 | 100 | 97 | 87 | 100 |
| Cl.c1ccc(Cc2nc3ccc(Nc4ncnc5ccccc45)cc3[nH]2)cc1 [GR269666A] | 100 | 100 | 100 | 100 | 100 | 100 | 100 | 100 | 99 | 100 | 100 | 100 | 100 | 100 | 100 | 100 | 100 | 94 | 100 | 100 |
| COc1ccc2[nH]c3c4[nH]c5ccc(OC)cc5c4c4c(c3c2c1)C(=O)NC4=O [GW296115X] | 49 | 6.9 | 81 | 100 | 57 | 72 | 93 | 100 | 100 | 78 | 67 | 85 | 76 | 87 | 92 | 100 | 20 | 100 | 52 | 100 |
| CC1=C(C(=O)Nc2ccc3[nH]ncc3c2)C(c2ccc(Cl)c(Cl)c2)CC(=O)N1 (stereo not shown) [GSK299115A] | 91 | 100 | 88 | 90 | 21 | 67 | 72 | 86 | 84 | 97 | 80 | 89 | 58 | 95 | 87 | 68 | 76 | 79 | 78 | 73 |
